Assay outcomes (PubChem BioAssay)
In the library only some 1.1% were active in any assay of this set; here they are far more common.
E-sel TNF inh – E-selectin induction blockers in HUVEC – imaging, immunofluorescence, high content, primary screen; HUVEC TNFa-induced E-selectin immunofluorescence; inhibition, % at 2 µM; 120,000 tested, 0.71% active; AID 1246, 2008;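 active means inhibition above the batch mean plus 3 SD, and confirmed as a hit on visual image review, cut at about 43% in these data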;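 further: 0% = TNF-stimulated DMSO wells and 100% = unstimulated control wells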
cytoskel mod – modifiers of F-actin cytoskeleton organization, primary screen, imaging, HUVEC, phalloidin staining, high-content imaging; HUVEC TNFa F-actin phalloidin imaging; inhibition, % at 2 µM; 91,000 tested, 0.18% active; AID 836, 2007;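 active means inhibition above the batch mean plus 3 SD and confirmed as a hit by visual image inspection, cut at about 30% in these data, passing the limit was not always enough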
VCAM1 TNFa inh – inhibitors of TNFa-induced VCAM1 expression, primary screen, imaging, HUVEC, TNFa stimulus, immunofluorescence; inhibition, % at 2 µM; 95,000 tested, 0.48% active; AID 802, 2007; HUVEC TNFa-induced VCAM-1 immunofluorescence, high-content imaging;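 active means inhibition above the batch mean plus 3 SD, with images confirmed as a hit by eye, cut at about 37% in these data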;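 further: 0% = TNF-stimulated DMSO wells and 100% = unstimulated control wells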
HUVEC tox TNFa – cytotoxicity in TNFa-stimulated HUVEC, primary screen, cytotoxicity control for VCAM1 expression modulator project, imaging, Hoechst nuclei count | HUVEC TNFalpha-stimulated, Hoechst cell count | 93,000 tested, 0.17% active | cell count reduction, % at 2 µM;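 active means cell count reduction exceeding the screen mean by over 5 SD, scaled to untreated wells per plate, cut at about 78% in these data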;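 further: cells counted after 24 h of TNF alpha exposure following the 1 h pretreatment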
An asterisk follows results filed as active; x = not tested or not shown.

SMILES	E-sel TNF inh	cytoskel mod	VCAM1 TNFa inh	HUVEC tox TNFa
CS(=O)(=O)N(CC(=O)NCc1ccco1)Cc1ccc(Cl)cc1	5	8	19	-8
CCN(CCC(=O)Nc1cc([N+](=O)[O-])ccc1OC)Cc1ccccc1	-3	x	x	x
C=CCn1c(COc2ccccc2)nnc1SCC(=O)O	62*	-14	-9	-10
CCC(C(=O)N1CCc2cc(OC)c(OC)cc2C1)c1ccccc1 (stereo not given)	100*	30	12	-18
COc1ccc(NC(=O)c2oc3ccccc3c2C)c(OC)c1	-2	6	16	-14
Cc1ccc(/C=N/n2c(=O)c(C(C)(C)C)nn3cnnc23)cc1	80*	x	x	x
COc1ccccc1CNC(=O)CSc1nc(N)c(C#N)c(-c2cccs2)c1C#N	x	-2	11	-13
COc1cccc(C(C#N)N2CCCCC2)c1O (stereo not given)	-14	48*	8	-12
COc1ccc(S(=O)(=O)Nc2cc3c(C(C)=O)c(C)oc3c3ccccc23)cc1	29	x	80*	41
CCOc1cc(NC(=S)NCCCN2CCOCC2)c(OCC)cc1NC(=O)c1ccc(C)cc1	15	x	x	x
COc1ccc(N2CCN(C(=O)CN(C)S(=O)(=O)c3cnc[nH]3)CC2)cc1	-7	x	x	x
c1ccc(-c2ccnc3nc(N4CCN(c5ccccc5)CC4)nn23)cc1	9	-16	1	-14
Cc1cnc(NC(=O)COc2ccccc2)s1	x	x	17	-21
CCOc1cc(S(=O)(=O)Nc2ccccc2CC)ccc1Cl	1	-3	98*	79*
CC1=CC(=O)C=C(C)C1=NOc1ccccc1[N+](=O)[O-]	11	x	x	x
Cc1ccc(/C=c2\sc3n(c2=O)CN(c2cccc(Br)c2)CN=3)o1	62*	-8	-6	-15
C/C(=N\Nc1cccc2cccnc12)c1ccccc1O	72*	x	x	x
Cc1cc(C(=O)NN=C2CCCCC2)c2ccccc2n1	-10	x	x	x
CN1Cc2cc(C(=O)c3cc(Cl)cc(CSc4ncccn4)c3O)cnc2NC1=O	-1	-45	96*	66
CCC(CC)c1nnc(NC(=O)CCCN2C(=O)c3ccccc3C2=O)s1	13	0	15	-6
O=C1CCCc2c1cc(C(=O)NC1CCSC1=O)c(=O)n2-c1ccccc1 (stereo not given)	-22	-66	x	94*
O=C(NN=C1CCN(Cc2ccccc2)CC1)c1ccccc1	68*	x	x	x
COC(=O)C1C(=O)C2=C(CC1C)NC(=O)CC2c1cccc(C)c1 (stereo not given)	9	-8	77*	87*
COc1ccc(-c2nc(-c3ccc(NC(=O)c4ccc(Br)o4)cc3)no2)cc1OC	x	-7	76*	39
CC1CC(=O)Nc2ccccc2S1(=O)=O (stereo not given)	84*	x	x	x
SMILES	E-sel TNF inh	cytoskel mod	VCAM1 TNFa inh	HUVEC tox TNFa
COc1cccc(C(=O)Nc2cccc(-c3nc4ncccc4o3)c2C)c1	x	-17	94*	69
COc1ccc(-c2ocnc2C(=O)N2CCN(C(c3ccccc3)c3ccccc3)CC2)cc1	-4	x	x	x
COc1ccc(NC(=O)CN(C)CC(=O)Nc2ccccc2SC)cc1	70*	x	x	x
NC1=Nc2cccc3cccc1c23	6	x	x	x
Cc1cc(C)cc(-n2nnnc2SCC(=O)Nc2nc(-c3ccc(Cl)cc3)cs2)c1	-5	45*	10	-24
O=C(CCSc1ccccc1)NCC1CCCO1 (stereo not given)	-20	7	1	-23
CCN(CC)Cc1cc(NC2=NS(=O)(=O)c3ccccc32)ccc1OC(=O)c1ccccc1	10	x	x	x
Cc1nnc(SCC(=O)c2ccccc2)n1Cc1ccccc1	17	x	x	x
COc1ccc(CNC(=O)C2CCCN(S(=O)(=O)c3c(C)n[nH]c3C)C2)cc1 (stereo not given)	18	x	10	-18
O=C(Nc1cccnc1)c1coc(=O)c2ccccc12	x	55*	-7	59
CC(C)(C)c1cc(OC(=O)c2ccncc2)ccc1O	93*	2	-2	-3
CCOC(=O)c1ccc(NC(=O)CN2CCN(c3ccccc3)CC2)cc1	4	x	x	x
